For assay [1], the target named is Sphingosine 1-phosphate receptor 4 (Homo sapiens) (UniProt O95977). The assay can be described thus: blockers of human S1P4 signalling – cell-based, confirmation (AID 1524; in the data active = inhibition above about 30%). To be noted: S1P4-expressing cell line, antagonist mode, reporter read-out; at 4.98 µM; active compounds read high.
The target of assay [2] is Neuropeptide Y receptor type 2 (Homo sapiens) (UniProt P49146). The assay can be described thus: human Y2 receptor positive modulation or activation – cell-based, confirmation (AID 1539; in the data active = activation above about 33%). To be noted: cell-based NPY-Y2 potentiator/agonist assay; at 3.6 µM; active compounds read high.
The target in assay [3] is Sphingosine 1-phosphate receptor 1 (Homo sapiens) (UniProt P21453). The assay can be described thus: blockade of human S1P1 receptor – cell-based, counter-screen for S1P4 antagonist project (AID 1564; in the data active = inhibition above about 40%;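 note: receptor stimulated with S1P near its EC80; 0% = agonist stimulated wells and 100% = vehicle only wells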). To be noted: cell-based S1P1 antagonist counterscreen, at 4.98 µM, active compounds read high. A general note: A counterscreen serves to expose hits that act by an unwanted route or on another target.

In assay [4] the target is Neuropeptide Y receptor type 1 (Homo sapiens) (UniProt P25929). The assay can be described thus: human Y1 receptor positive modulation or activation – cell-based, fluorescence, counter-screen for NPY-Y2 potentiator project (AID 1651; in the data active = activation above about 45%;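 note: cells stimulated with submaximal NPY then isoproterenol with phosphodiesterase inhibitor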). To be noted: Y1 HEK293-CNG cells, membrane potential fluorescence; at 3.6 µM; active compounds read high.
The target is the same in assay [5]. Kind of assay: human Y1 receptor agonism, CNGC membrane potential – cell-based, fluorescence, selectivity assay for NPY-Y2 potentiator project (AID 1702;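 active = activation above the mean of DMSO-only control wells plus 3 SD, cut at about 18% in these data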;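 note: cells stimulated with 1 µM isoproterenol plus the PDE inhibitor Ro 20-1724; 0% = isoproterenol with DMSO and no NPY and 100% = 40 nM NPY; Y1 agonists lower the membrane potential dye signal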). To be noted: HEK293 Y1-CNGC, at 3.6 µM, active compounds read high.
Assay [6] in a line: blockers of isoproterenol-driven CNG channel signal – cell-based, HEK293-CNG parental, membrane potential fluorescence, counter-screen for NPY-Y2 potentiator project (AID 1703;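 active = inhibition above the control-well mean plus 3 SD of those wells, cut at about 22% in these data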;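 note: 0% = DMSO with isoproterenol and 100% = DMSO without isoproterenol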). To be noted: isoproterenol cAMP, at 3.6 µM, active compounds read high.
Assay [7] addresses Neuropeptide Y receptor type 2 (Homo sapiens) (UniProt P49146). The assay can be described thus: agonism at human Y2 receptor without NPY – cell-based, fluorescence, counter-screen for NPY-Y2 potentiator project (AID 1710;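 active = activation above the mean of solvent-only control wells plus 3 SD, cut at about 10% in these data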;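 note: cells stimulated by isoproterenol with no NPY added so direct agonism is tested; 0% = DMSO with isoproterenol alone and 100% = NPY at EC100 plus isoproterenol; agonism lowers probe fluorescence through less cAMP and CNG channel opening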). To be noted: HEK293 Y2/CNGC cells, membrane potential fluorescence, agonist mode; at 3.6 µM; active compounds read high.
Assay [8] can be described thus: reduced OD of T4-infected AddAB+ E. coli – absorbance, E. coli V3065, T4 phage, triplicate, AddAB inhibitor project, confirmation (AID 488942;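 active = mean inhibition above a set limit taken from the earlier primary screen, cut at about 13% in these data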;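 note: higher means less bacterial growth since AddAB block lets phage replicate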). Particulars: E. coli V3065 expressing H. pylori AddAB, at 11.9 µM, active compounds read high, T4 phage with gene 2 nonsense mutations.
The nature of assay [9]: reduced OD of phage-infected RecBCD+ V66 E. coli – absorbance, mutant T4 phage, counter-screen for AddAB inhibitor project (AID 488955;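 active = mean inhibition above the mean of solvent-only control wells plus 3 SD, cut at about 4% in these data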;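 note: optical density read after an 18 h incubation at 37 °C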). Particulars: OD growth, at 11.9 µM, active compounds read high.
Assay [10] can be described thus: bacterial growth inhibitors – absorbance, counter-screen for AddAB inhibitor project, confirmation (AID 488956; in the data active = inhibition above about 25%). To be noted: bacterial viability, absorbance (AddAB counterscreen); at 11.9 µM; active compounds read high.
The target of assay [11] is Nuclear receptor coactivator 3 (Homo sapiens) (UniProt Q9Y6Q9). Kind of assay: NCOA3 GAL4-fusion reporter inhibition – cell-based, luminescence, quadruplicate, confirmation (AID 588792;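 active = mean inhibition over 43.08%, the solvent-only control mean plus 3 SD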;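 note: 0% = DMSO treated cells and 100% = gossypol at 36 µM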). Particulars: HEK293 GAL4-SRC3 luciferase reporter, at 3.6 µM, active compounds read high. Background: In a reporter assay the amount or activity of a reporter protein is the signal.
Assay [12] has as its system transactivating tegument protein VP16 (Human herpesvirus 1), Gal4-VP16 luciferase reporter. Kind of assay: repression of VP16-driven luciferase reporter – cell-based, luminescence, high throughput, counter-screen for SRC3 inhibitor project (AID 588794; in the data active = inhibition above about 30%). Particulars: mammalian cells, at 3.6 µM, active compounds read high.
For assay [13], the target named is Nuclear receptor coactivator 1 (Homo sapiens) (UniProt Q15788). Kind of assay: NCOA1 GAL4-fusion reporter inhibition – cell-based, luminescence, quadruplicate, confirmation (AID 588820;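 active = mean inhibition above 46.68%, the untreated control wells mean plus 3 SD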;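 note: 0% = DMSO wells and 100% = gossypol 36 µM treated wells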). To be noted: HEK293 GAL4-SRC1 luciferase reporter, at 3.6 µM, active compounds read high.
Assay [14] can be described thus: repression of VP16-driven luciferase reporter – cell-based, luminescence, high throughput, counter-screen for SRC1 inhibitor project (AID 588824; in the data active = inhibition above about 25%). To be noted: cell-based VP16 transactivation luciferase luminescence; at 3.6 µM; active compounds read high.
The target in assay [15] is Photoreceptor-specific nuclear receptor (Homo sapiens) (UniProt Q9Y5X4). The assay can be described thus: retest of NR2E3-NCOR disrupting agonists – cell-based, luminescence, CHO-S two-hybrid, confirmation (AID 624378;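 active = average inhibition above a cutoff equal to the mean inhibition of all tested compounds plus one SD, cut at about 70% in these data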;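 note: 0% = DMSO in NR2E3 cells and 100% = DMSO in cells lacking NR2E3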). Particulars: CHO-S mammalian two-hybrid NR2E3-NCOR, luciferase luminescence; at 3.98 µM; active compounds read high.
Assay [16] is described as follows: nonselective effects on VP16 transactivation – cell-based, luminescence, CHO-S, high throughput, counter-screen for NR2E3 agonist project, confirmation (AID 624379;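 active = mean inhibition above a cutoff equal to the average over all tested compounds plus one standard deviation, cut at about 70% in these data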;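 note: 0% = DMSO with VP16-transfected cells and 100% = DMSO with cells lacking VP16; higher means less reporter light so more repression of VP16 activity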). Particulars: CHO-S GAL4-VP16 luciferase reporter, at 3.98 µM, active compounds read high.
The nature of assay [17]: StAR promoter reporter inhibitors, counter-screen for LRH-1 inverse agonist project, cell-based, luminescence, high throughput (AID 651611; in the data active = inhibition above about 28%). Particulars: StAR promoter luciferase reporter counterscreen, at 3.6 µM, active compounds read high.
Assay [18] has as its target Nuclear receptor subfamily 5 group A member 2 (Homo sapiens) (UniProt O00482). Kind of assay: NR5A2 activity suppression in reporter cells – cell-based, luminescence, confirmation (AID 651613; in the data active = inhibition above about 42%;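 note: HEK293T cells co-transfected with LRH-1 and StAR promoter luciferase reporter; 0% = vehicle wells and 100% = parental cells lacking receptor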). To be noted: cell-based LRH-1 luciferase reporter, inverse agonism; at 3.6 µM; active compounds read high.
For assay [19], the target named is Steroidogenic factor 1 (Homo sapiens) (UniProt Q13285). The assay can be described thus: inverse agonism at SF1 nuclear receptor – cell-based, luminescence, high throughput, counter-screen for LRH-1 inverse agonist project (AID 651614; in the data active = inhibition above about 44%;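 note: cells cotransfected with StAR promoter reporter and SF1 expression vector; 0% = vehicle on cells with receptor and 100% = vehicle on cells lacking receptor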). To be noted: cell-based SF1 luciferase reporter, at 3.6 µM, active compounds read high.
Assay [20] is described as follows: compounds suppressing VP16-driven luciferase signal – cell-based, luminescence, high throughput, counter-screen for LRH-1 inverse agonist project (AID 651615; in the data active = inhibition above about 33%). Particulars: Gal4-VP16 luciferase reporter cells, at 3.6 µM, active compounds read high.
The nature of assay [21]: reduced OD of V66 E. coli with T4 gene 2 phage – absorbance, RecBCD inhibitor project, confirmation (AID 651982;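 active = mean inhibition over triplicates exceeding the hit threshold derived in the original primary screen, cut at about 11% in these data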). To be noted: E. coli V66 + T4 2- phage, growth OD; at 11.9 µM; active compounds read high.
Assay [22] in a line: bacterial growth inhibition – absorbance, high throughput, counter-screen for RecBCD inhibitor project (AID 651983; in the data active = inhibition above about 20%;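 note: E. coli strain V66 grown with compound alone and no phage infection; 0% = bacteria with DMSO vehicle only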). Particulars: E. coli viability, absorbance (OD) growth; at 11.9 µM; active compounds read high.
Assay [23] can be described thus: reduced optical density, T4-challenged addAB+ bacteria – absorbance, E. coli V3065, T4 phage, counter-screen for RecBCD inhibitor project, confirmation (AID 651984;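 active = mean inhibition above the solvent-only control wells' mean plus 3 SD, cut at about 22% in these data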;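 note: higher means less bacterial growth from phage killing when AddAB is blocked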). Particulars: E. coli expressing H. pylori AddAB + T4 phage, OD growth; at 11.9 µM; active compounds read high; gene 2 mutant T4, recBCD-deleted host.
A short description of assay [24]: VP16-driven transactivation reporter suppression – cell-based, luminescence, HEK293, counter-screen for COUP-TFII antagonist project (AID 687007; in the data active = inhibition above about 13%). To be noted: HEK293 Gal4-VP16 luciferase reporter, at 8.5 µM, active compounds read high.
In assay [25] the target is COUP transcription factor 2 (Homo sapiens) (UniProt P24468). The assay can be described thus: retest of COUP-TFII reporter suppressors – cell-based, luciferase reporter, HEK293, triplicate, confirmation (AID 687008;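 active = mean inhibition over three repeats above a set limit taken from the earlier primary screen, cut at about 38% in these data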;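 note: 100% = cells given the luciferase reporter alone without the COUP-TF2 vector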). To be noted: HEK293 NGFI-A luciferase reporter, luminescence; at 8.5 µM; active compounds read high.
Assay [26] has as its target Peroxisome proliferator-activated receptor gamma (Homo sapiens) (UniProt P37231). The assay can be described thus: retested PPARg-SRC-2 recruitment enhancers – biochemical, HTS, confirmation (AID 1297; in the data active = activation above about 22%;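 note: 0% = vehicle alone and 100% = reference agonist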). To be noted: biochemical SRC-2 recruitment by PPARgamma; at 8 µM; active compounds read high.
Assay [27] shares this target. The assay can be described thus: retest of SRC-1 recruitment enhancers for PPARgamma – biochemical, confirmation (AID 1300).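 Note: 0% = vehicle wells and 100% = reference agonist.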 Particulars: PPARgamma–SRC-1 coactivator recruitment biochemical assay; at 8 µM; active compounds read high.
Assay [28] has as its target Peroxisome proliferator-activated receptor gamma (Homo sapiens) + Nuclear receptor coactivator 3 (Homo sapiens) (UniProt P37231+Q9Y6Q9). The assay can be described thus: agonists promoting SRC-3 binding to PPARgamma – biochemical, confirmation (AID 1301; in the data active = activation above about 24%;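 note: 0% = vehicle wells and 100% = reference agonist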). Particulars: biochemical PPARgamma-SRC-3 coactivator recruitment, agonist mode; at 8 µM; active compounds read high.
For assay [29], the target named is Photoreceptor-specific nuclear receptor (Homo sapiens) (UniProt Q9Y5X4). Kind of assay: corepressor-releasing ligands of human NR2E3 – biochemical, TR-FRET, confirmation (AID 2379). Particulars: cell-free NR2E3 corepressor release, 5 h, at 3.98 µM, active compounds read high.
For assay [30], the target named is Peroxisome proliferator-activated receptor gamma (Homo sapiens) + Nuclear receptor corepressor 2 (Homo sapiens) (UniProt P37231+Q9Y618). Kind of assay: agonists of PPARg-NCOR2 corepressor interaction, counter-screen for NR2E3 agonist project, biochemical, TR-FRET (AID 504787; in the data active = inhibition above about 20%;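 note: 0% = DMSO vehicle and 100% = wells without protein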). To be noted: TR-FRET PPARg-NCOR2 coregulator interaction, at 3.98 µM, active compounds read high.

Values without a mark were called inactive. Some of the results follow. Activity calls are given as the source filed them. Cut-off read from the data, not from the text of the source, unless noted: active = activation above about 20%; inactive = the rest.

As usually defined, the inhibition is the drop in the measured response relative to a control, in per cent.

Chain of Sphingosine 1-phosphate receptor 4 (Homo sapiens) (O95977 whole entry, looked up): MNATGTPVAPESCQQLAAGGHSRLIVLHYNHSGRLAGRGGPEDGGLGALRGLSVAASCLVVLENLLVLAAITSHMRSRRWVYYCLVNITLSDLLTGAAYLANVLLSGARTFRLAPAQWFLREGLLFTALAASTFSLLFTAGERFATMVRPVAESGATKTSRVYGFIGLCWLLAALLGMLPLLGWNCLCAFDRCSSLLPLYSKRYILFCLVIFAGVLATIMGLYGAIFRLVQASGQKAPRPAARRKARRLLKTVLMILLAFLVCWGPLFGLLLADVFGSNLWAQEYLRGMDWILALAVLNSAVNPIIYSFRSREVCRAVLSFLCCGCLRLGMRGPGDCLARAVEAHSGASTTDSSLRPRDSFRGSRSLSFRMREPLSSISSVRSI
Chain of Sphingosine 1-phosphate receptor 1 (Homo sapiens) (P21453 whole entry, looked up): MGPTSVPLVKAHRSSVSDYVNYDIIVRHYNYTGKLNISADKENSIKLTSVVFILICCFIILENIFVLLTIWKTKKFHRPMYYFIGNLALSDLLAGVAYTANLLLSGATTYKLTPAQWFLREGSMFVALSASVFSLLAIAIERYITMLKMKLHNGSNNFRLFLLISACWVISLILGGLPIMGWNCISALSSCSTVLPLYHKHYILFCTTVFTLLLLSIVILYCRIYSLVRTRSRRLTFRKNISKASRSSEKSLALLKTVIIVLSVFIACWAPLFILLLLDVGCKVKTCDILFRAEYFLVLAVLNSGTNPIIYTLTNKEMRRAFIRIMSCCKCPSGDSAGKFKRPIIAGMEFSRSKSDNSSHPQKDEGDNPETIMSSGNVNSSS
Chain of Peroxisome proliferator-activated receptor gamma (Homo sapiens) + Nuclear receptor coactivator 3 (Homo sapiens) (P37231 whole entry, looked up): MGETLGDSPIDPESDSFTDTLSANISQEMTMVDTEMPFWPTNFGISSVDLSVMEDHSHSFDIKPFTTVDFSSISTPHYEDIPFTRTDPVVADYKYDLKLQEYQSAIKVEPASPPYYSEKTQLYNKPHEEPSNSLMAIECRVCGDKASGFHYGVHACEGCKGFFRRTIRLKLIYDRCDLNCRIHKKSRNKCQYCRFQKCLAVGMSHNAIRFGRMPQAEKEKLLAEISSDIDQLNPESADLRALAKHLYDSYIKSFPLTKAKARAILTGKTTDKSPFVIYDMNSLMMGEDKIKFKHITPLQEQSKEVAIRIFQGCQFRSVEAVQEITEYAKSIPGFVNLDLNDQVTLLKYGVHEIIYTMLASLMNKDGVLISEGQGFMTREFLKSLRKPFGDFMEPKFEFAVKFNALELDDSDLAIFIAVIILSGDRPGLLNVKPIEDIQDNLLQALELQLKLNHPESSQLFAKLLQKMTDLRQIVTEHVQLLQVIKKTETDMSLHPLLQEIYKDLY
Chain of Peroxisome proliferator-activated receptor gamma (Homo sapiens) + Nuclear receptor coactivator 3 (Homo sapiens) (Q9Y6Q9 whole entry, looked up): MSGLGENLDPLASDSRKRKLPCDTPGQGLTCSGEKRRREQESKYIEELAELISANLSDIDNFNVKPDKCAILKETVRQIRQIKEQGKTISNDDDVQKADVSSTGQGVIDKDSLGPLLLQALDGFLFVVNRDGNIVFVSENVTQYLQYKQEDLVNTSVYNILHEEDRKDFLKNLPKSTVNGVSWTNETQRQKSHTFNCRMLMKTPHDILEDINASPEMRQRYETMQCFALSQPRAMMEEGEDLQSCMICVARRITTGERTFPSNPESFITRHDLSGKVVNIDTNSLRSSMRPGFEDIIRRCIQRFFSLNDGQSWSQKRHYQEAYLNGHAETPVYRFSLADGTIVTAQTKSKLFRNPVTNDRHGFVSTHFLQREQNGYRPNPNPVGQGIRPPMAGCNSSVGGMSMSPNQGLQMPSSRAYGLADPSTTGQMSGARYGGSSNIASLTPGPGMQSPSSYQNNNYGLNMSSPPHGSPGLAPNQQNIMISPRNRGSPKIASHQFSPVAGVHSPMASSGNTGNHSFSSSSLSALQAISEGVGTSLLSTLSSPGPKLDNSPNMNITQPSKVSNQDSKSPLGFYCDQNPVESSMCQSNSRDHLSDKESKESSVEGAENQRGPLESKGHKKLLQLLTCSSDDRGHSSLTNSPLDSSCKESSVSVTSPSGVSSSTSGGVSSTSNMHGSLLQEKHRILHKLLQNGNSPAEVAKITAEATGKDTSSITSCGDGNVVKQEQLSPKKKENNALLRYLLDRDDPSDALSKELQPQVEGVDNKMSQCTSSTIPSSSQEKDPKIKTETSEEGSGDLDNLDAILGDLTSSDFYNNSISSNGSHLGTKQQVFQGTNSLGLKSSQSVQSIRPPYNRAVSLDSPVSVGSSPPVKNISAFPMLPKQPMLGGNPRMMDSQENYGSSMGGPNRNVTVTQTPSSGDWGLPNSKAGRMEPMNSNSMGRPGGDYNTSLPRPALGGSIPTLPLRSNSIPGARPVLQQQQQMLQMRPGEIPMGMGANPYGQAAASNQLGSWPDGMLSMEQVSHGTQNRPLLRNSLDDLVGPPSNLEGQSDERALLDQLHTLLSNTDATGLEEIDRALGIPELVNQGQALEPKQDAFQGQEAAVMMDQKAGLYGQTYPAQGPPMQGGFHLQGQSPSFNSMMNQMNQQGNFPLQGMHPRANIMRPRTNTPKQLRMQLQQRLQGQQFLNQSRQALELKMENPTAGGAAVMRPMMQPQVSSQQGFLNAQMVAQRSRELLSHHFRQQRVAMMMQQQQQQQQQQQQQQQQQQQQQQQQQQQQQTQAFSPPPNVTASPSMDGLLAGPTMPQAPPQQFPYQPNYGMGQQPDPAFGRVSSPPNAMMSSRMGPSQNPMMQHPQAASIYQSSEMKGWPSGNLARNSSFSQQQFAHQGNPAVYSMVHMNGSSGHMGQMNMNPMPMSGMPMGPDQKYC
Chain of Peroxisome proliferator-activated receptor gamma (Homo sapiens) (P37231 whole entry, looked up): as the sequence (P37231 whole entry, looked up) above
Chain of Neuropeptide Y receptor type 2 (Homo sapiens) (P49146 whole entry, looked up): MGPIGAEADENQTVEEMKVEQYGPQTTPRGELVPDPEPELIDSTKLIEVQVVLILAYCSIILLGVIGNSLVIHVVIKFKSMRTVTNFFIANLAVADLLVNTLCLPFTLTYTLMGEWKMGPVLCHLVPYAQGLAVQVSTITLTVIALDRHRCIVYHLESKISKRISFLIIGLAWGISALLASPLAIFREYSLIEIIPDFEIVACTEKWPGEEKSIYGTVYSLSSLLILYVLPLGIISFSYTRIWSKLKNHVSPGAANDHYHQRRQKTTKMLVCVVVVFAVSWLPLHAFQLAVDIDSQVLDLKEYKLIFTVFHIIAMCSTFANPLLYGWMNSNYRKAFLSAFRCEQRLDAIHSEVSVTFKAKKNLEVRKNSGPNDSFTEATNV
Chain of Neuropeptide Y receptor type 1 (Homo sapiens) (P25929 whole entry, looked up): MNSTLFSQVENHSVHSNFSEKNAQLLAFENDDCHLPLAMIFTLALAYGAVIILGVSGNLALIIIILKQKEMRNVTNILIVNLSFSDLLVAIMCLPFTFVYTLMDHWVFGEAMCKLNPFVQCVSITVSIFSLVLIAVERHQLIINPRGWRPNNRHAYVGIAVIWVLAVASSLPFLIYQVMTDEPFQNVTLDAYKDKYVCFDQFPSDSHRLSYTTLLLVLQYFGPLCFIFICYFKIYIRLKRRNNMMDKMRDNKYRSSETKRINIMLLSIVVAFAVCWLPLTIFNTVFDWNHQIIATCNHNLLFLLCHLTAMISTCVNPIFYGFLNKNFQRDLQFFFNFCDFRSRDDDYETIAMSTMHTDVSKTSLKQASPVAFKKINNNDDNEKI
Chain of Photoreceptor-specific nuclear receptor (Homo sapiens) (Q9Y5X4 whole entry, looked up): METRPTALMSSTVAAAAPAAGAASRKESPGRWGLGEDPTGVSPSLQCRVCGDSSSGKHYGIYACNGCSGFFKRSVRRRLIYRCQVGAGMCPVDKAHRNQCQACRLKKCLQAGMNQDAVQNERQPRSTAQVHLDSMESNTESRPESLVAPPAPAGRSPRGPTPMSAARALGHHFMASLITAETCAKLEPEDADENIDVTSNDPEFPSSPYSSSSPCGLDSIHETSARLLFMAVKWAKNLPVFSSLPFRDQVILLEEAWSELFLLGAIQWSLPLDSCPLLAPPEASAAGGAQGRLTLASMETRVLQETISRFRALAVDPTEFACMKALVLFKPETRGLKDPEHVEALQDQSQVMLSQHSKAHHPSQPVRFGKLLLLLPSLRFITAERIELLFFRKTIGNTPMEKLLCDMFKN
Chain of Nuclear receptor coactivator 3 (Homo sapiens) (Q9Y6Q9 whole entry, looked up, the tested form may be a part): as the sequence (Q9Y6Q9 whole entry, looked up) above
Chain of Nuclear receptor subfamily 5 group A member 2 (Homo sapiens) (O00482 whole entry, looked up): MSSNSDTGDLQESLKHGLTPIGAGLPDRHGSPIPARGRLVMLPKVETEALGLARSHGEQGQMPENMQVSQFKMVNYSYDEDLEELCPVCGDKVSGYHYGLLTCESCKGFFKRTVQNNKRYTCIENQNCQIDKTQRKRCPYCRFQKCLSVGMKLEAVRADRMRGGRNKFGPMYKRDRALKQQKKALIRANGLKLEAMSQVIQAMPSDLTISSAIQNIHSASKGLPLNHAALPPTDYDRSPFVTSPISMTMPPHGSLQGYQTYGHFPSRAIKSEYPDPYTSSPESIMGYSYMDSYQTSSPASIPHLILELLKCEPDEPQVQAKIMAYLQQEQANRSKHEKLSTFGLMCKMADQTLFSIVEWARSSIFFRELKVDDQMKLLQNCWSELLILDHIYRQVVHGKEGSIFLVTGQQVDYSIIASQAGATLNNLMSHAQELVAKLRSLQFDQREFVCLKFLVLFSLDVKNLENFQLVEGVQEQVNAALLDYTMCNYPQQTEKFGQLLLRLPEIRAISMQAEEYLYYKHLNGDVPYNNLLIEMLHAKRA

Consider `O=C(CC(O)(C(F)(F)F)C(F)(F)F)Nc1ccc(Cl)c(Cl)c1`, for which the inhibition is 37.4% (active) in assay [1]; 8.72% in [3]; -7.55% in [6]; 16.9% (active) in assay [8]; 21.6% (active) in assay [9]; 16.9% in assay [10]. The inhibition is 58.7% (active) in assay [11]; 65.2% (active) in assay [12]; 46.4% in [13]; 74.2% (active) in [14]; 99.8% (active) in [15]; 89.7% (active) in assay [16]. Moreover, the inhibition in assay [17] is 74.3% (active); in assay [18], 102% (active); in [19], 90.4% (active); in [20], 88.5% (active); in assay [21] it was 16.8% (active); in [22] it was 20.4% (active). Moreover, the inhibition is 22.1% (active) in [23], 20.4% (active) in [24] and 62.1% (active) in assay [25]. Further, the activation in assay [2] was 17%; in [4], -22.8%; in assay [5], -13.7%; in [7], 11.5% (active).
For the compound `CCc1c(-c2ccccc2)nc(N)c(C#N)c1-c1cccs1`, the activation is 11.1% in [26], 13.3% in assay [27] and 8.84% in [28].
The like results for `Cn1c(=O)cc(SCC(=O)N2CCCC2)c2cc(Cl)ccc21` were, in that order, 60.1% (active), 41.1% (active) and 42% (active).
As for `Cc1cc2oc(C(=O)Nc3c(C)n(C)n(-c4ccccc4)c3=O)c(C)c2cc1Cl`, the inhibition is 63.1% (active) in assay [1] and 19.1% in [3].
As to `Cc1cc(N2C(=O)C(=O)/C(=C(/O)c3ccc(Cl)cc3)C2c2cccc(Br)c2)no1` (stereo not drawn), the activation in assay [26] was 28.1% (active); in assay [27], 18.8%; in [28], 14%.
The like results for `Cc1ccc(OCC(=O)Nc2ccc(-c3nc4ncccc4o3)cc2)cc1` were, in that order, 2.88%, 8.01% and 5.41%.
The like results for `COc1ccc(/C(O)=C2/C(=O)C(=O)N(c3nc(C)c(C)s3)C2c2ccco2)cc1` (stereo not drawn) were, in that order, 21.9% (active), 17.5% and 16.1%.
In the same order, the values of `CCOc1ccc(NC(=O)CSc2ncnc3c2sc2ccccc23)cc1` are 46% (active), 29.5% (active) and 32.6% (active).
With `CC(=O)c1sc2nc(SCC(=O)N3CCCCC3)[nH]c(=O)c2c1C`, the activation in assay [26] is 27.4% (active); in assay [27], 20.8% (active); in [28] it was 18.3%. The activation (reported as inhibition) in assay [29] was 17.4%. In [30], the inhibition is 21.1% (active).
For `COc1ccc2c(Cl)c(-c3nnco3)sc2c1`, the figures for the activation in [26], in assay [27] and in [28] were 20.4%, 13.6% and 13.6%, respectively.
As to `COC(=O)c1[nH]c2ccc(Br)cc2c1NC(=O)Oc1ccccc1`, the activation in assay [26] is 7.14%; in assay [27], 3.71%; in assay [28], 4.54%.
With `CCOC(=O)/C=C/C(=O)OCC(=O)NC(c1ccccc1)c1ccccc1`, the inhibition in assay [1] is 63% (active); in assay [3], 23.2%.
